Test [1] is described as follows: cAMP Responsive Elements (CRE) small molecule antagonists, cell-based qHTS assay: qHTS cell viability counter screen (AID 2060913). Further: nearly all actives have a fitted effect of over 40% in size. The method in brief: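 Cytotoxicity read in the same wells as the CRE-bla HEK293T antagonist assay: after 3 h compound with 0.25 uM NKH477 final and 2 h beta-lactamase substrate, CellTiter-Glo luminescence measured.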
A short description of test [2]: cAMP Responsive Elements (CRE) small molecule agonists, cell-based qHTS assay: qHTS cell viability counter screen (AID 2060914). Further: nearly all actives have a fitted effect of over 50% in size. Put shortly: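 In the same wells as the reporter read, viability of CRE-bla HEK 293T cells was quantified by CellTiter-Glo luminescence after a 3 h compound exposure.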

Inconclusive results are not listed. Values without a mark were called inactive. Activity calls are given as the source filed them. The call rests on the fitted dose curve; in most records, active means well fitted cell-killing curve with a large enough effect in the repeat runs; inconclusive means weak or mixed curves, or effect the other way; inactive means flat fitted curve, though single readings scatter.
On the % scale 0 is the no-effect control and ±100 the full control effect; potency means the concentration at half of the fitted maximal effect.

For `COP(=S)(OC)Oc1ccc(SC)c(C)c1`, the Potency entry in test [1] and in test [2] was “inactive” in each case.
Take `CC(C#N)CCC#N` (centres undefined): the Potency entry in test [1] and in test [2] was “inactive” throughout.
As for `c1ccc(C2CC2)c(OCC2=NCCN2)c1`, the Potency result in test [1] and in test [2] was “inactive” in each case.
`CCCCCCCCCCCCCCCl`: the Potency result in test [1] and in test [2] was “inactive” throughout.
Regarding `O=C(Nc1ccc(Br)cc1)c1cc(Br)cc(Br)c1O`, the Potency entry in test [1] and in test [2] was “inactive” each time.
As for `CC(C)NCC(O)c1ccc(N)c(C#N)c1` (centres undefined), the Potency result in test [1] and in test [2] was “inactive” in each case.
Consider `ClC(Cl)c1ccccc1`, for which the Potency result in test [1] and in test [2] was “inactive” in each case.
Regarding `S=C=Nc1ccccc1`, the Potency result in test [1] and in test [2] was “inactive” throughout.
On to `CCOP(=S)(OCC)Oc1ccc2c(C)c(Cl)c(=O)oc2c1`, for which the Potency entry in test [1] and in test [2] was “inactive” each time.
For the compound `N#CS`, the Potency entry in test [1] and in test [2] was “inactive” throughout.
Turning to `CCCCn1cc[n+](C)c1` (tested in a mixture with another compound), the Potency entry in test [1] and in test [2] was “inactive” in each case.
Take `O=C(O)C(Cl)(Cl)Cl`: the Potency entry in test [1] and in test [2] was “inactive” throughout.
In the case of `CC(C)(C)C(=O)Cl`, the Potency result in test [1] and in test [2] was “inactive” in each case.
Regarding `CCOP(=O)(OCC)OCC`, the Potency result in test [1] and in test [2] was “inactive” throughout.
For the compound `OC(O)C(Cl)(Cl)Cl`, the Potency entry in test [1] and in test [2] was “inactive” throughout.
On to `O=C(Cc1ccccc1)c1ccccc1`, for which the Potency result in test [1] and in test [2] was “inactive” each time.
`O=C(O)c1nn(Cc2ccc(Cl)cc2Cl)c2ccccc12`: the Potency entry in test [1] and in test [2] was “inactive” each time.
Regarding `Nc1cccnc1`, the Potency result in test [1] and in test [2] was “inactive” throughout.
As to `CC(Cc1ccc(O)cc1)NCC(O)c1cc(O)cc(O)c1` (centres undefined), the Potency result in test [1] and in test [2] was “inactive” in each case.
Turning to `COc1cc(CC(C)N)c(OC)cc1Br` (centres undefined), the Potency entry in test [1] and in test [2] was “inactive” throughout.
As to `CC(C)(C)c1ccc(OP(=O)(Oc2ccccc2)Oc2ccccc2)cc1`, the Potency result in test [1] and in test [2] was “inactive” throughout.
Consider `CC(Cl)CN(C)C` (centres undefined), for which the Potency entry in test [1] and in test [2] was “inactive” in each case.
On to `CCC(=O)OC1(c2ccccc2)CCN(C)CC1`, for which the Potency entry in test [1] and in test [2] was “inactive” in each case.
Consider `CCC/C(=N\OCC)C1=C(O)CC(CC(C)SCC)CC1=O` (centres undefined), for which the Potency entry in test [1] and in test [2] was “inactive” throughout.
Turning to `CCCCC(=O)Cl`, the Potency result in test [1] and in test [2] was “inactive” in each case.
Take `Oc1cc(Cl)ccc1Cl`: the Potency entry in test [1] and in test [2] was “inactive” in each case.
Take `CCOC(=O)CP(=O)(OCC)OCC`: the Potency entry in test [1] and in test [2] was “inactive” throughout.
In the case of `C[C@]12C/C(=C/O)C(=O)C[C@@H]1CC[C@@H]1[C@@H]2CC[C@@]2(C)[C@H]1CC[C@]2(C)O`, the Potency entry in test [1] and in test [2] was “inactive” each time.
As for `Oc1ccc(Cc2ccc(O)cc2)cc1`, the Potency result in test [1] and in test [2] was “inactive” throughout.
As for `CCOP(=S)(OCC)O/N=C(\C#N)c1ccccc1`, the Potency result in test [1] and in test [2] was “inactive” throughout.
On to `CCc1ccccc1N`, for which the Potency entry in test [1] and in test [2] was “inactive” in each case.
For `CCCCCc1cc(O)cc(O)c1`, the Potency result in test [1] and in test [2] was “inactive” in each case.
Regarding `CC(=O)[O-].CC(=O)[O-].CC(=O)[O-].[Cr+3]`, the Potency result in test [1] and in test [2] was “inactive” each time.
As for `CCN(CC)C(=S)[S-].CCN(CC)C(=S)[S-].[Zn+2]`, the Potency is 6.8 µM (active) in test [1] and 19.2 µM (active) in test [2].
Taken in the same sequence, the figures for `COP(=O)(OC)SCn1c(=O)oc2cc(Cl)cnc21` were “inactive” and “inactive”.
Regarding `Oc1ccccc1-c1ccccc1`, the Potency result in test [1] and in test [2] was “inactive” throughout.
For the compound `CCCCOCCOC(C)=O`, the Potency entry in test [1] and in test [2] was “inactive” in each case.
For the compound `Clc1ccc(CO/N=C(\Cn2ccnc2)c2ccc(Cl)cc2Cl)c(Cl)c1`, the Potency entry in test [1] and in test [2] was “inactive” each time.
Turning to `C=CCC1([C@H](C)CCC)C(=O)NC(=O)NC1=O`, the Potency result in test [1] and in test [2] was “inactive” throughout.
Turning to `COC(=O)c1cncn1C(C)c1ccccc1` (centres undefined), the Potency entry in test [1] and in test [2] was “inactive” in each case.
Consider `CCC(C)Br` (centres undefined), for which the Potency result in test [1] and in test [2] was “inactive” throughout.
Turning to `O=NN(c1ccccc1)c1ccccc1`, the Potency entry in test [1] and in test [2] was “inactive” each time.
As to `NCC(CC(=O)O)c1ccc(Cl)cc1` (centres undefined), the viability change, negative = cytotoxic in test [1] was -0.747% [at 0.349 µM]. Also, the activity change, negative = cytotoxicity in test [2] is -9.73% [at 0.349 µM].
Regarding `c1ccc2c(c1)-c1cccc3cccc-2c13`, the Potency result in test [1] and in test [2] was “inactive” each time.
Turning to `Cc1ccc(N)cc1C`, the Potency result in test [1] and in test [2] was “inactive” in each case.
Regarding `COc1ccc(C(O)(c2cncnc2)C2CC2)cc1` (centres undefined), the Potency entry in test [1] and in test [2] was “inactive” each time.
Consider `CN1CCC(O)(c2ccc(F)cc2)C(C(=O)c2ccc(F)cc2)C1` (centres undefined), for which the Potency entry in test [1] and in test [2] was “inactive” each time.
As for `Nc1ccc(Cl)cc1C(=O)c1ccccc1F`, the Potency entry in test [1] and in test [2] was “inactive” throughout.
Regarding `NC(=S)c1c(Cl)cccc1Cl`, the Potency result in test [1] and in test [2] was “inactive” each time.
For the compound `NC(=O)CS(=O)C(c1ccccc1)c1ccccc1` (centres undefined), the Potency entry in test [1] and in test [2] was “inactive” each time.
Turning to `O=c1oc2ccccc2c(O)c1C1CCCc2ccccc21` (centres undefined), the Potency entry in test [1] and in test [2] was “inactive” throughout.
With `O=C(Nc1ccccc1)N(Cc1ccc(Cl)cc1)C1CCCC1`, the Potency result in test [1] and in test [2] was “inactive” each time.
As for `COP(=O)(OC)OC(Br)C(Cl)(Cl)Br` (centres undefined), the Potency result in test [1] and in test [2] was “inactive” each time.
In the case of `C=C(Cl)CCl`, the Potency entry in test [1] and in test [2] was “inactive” in each case.
On to `Cc1ccc(O)c(C)c1`, for which the Potency entry in test [1] and in test [2] was “inactive” each time.
With `CCC12COCN1COC2`, the Potency entry in test [1] and in test [2] was “inactive” throughout.
For `CCCCOC(=O)c1ccccc1C(=O)O`, the Potency result in test [1] and in test [2] was “inactive” throughout.

For the origin of these results see PubChem BioAssay (Tox21).
